Measured values: PubChem BioAssay

assay: small-molecule binders of probe aLefty1, primary screen, biochemical, small-molecule microarray, 635/667 nm fluorescence (AID 1153); conditions: higher = more signal;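 further: score merges spot fluorescence with signal-to-noise ratio from the scanned slide images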

| SMILES | composite z-score |
| --- | --- |
| NC(=O)[C@]1(Cc2ccccc2)N=C(c2ccc(OCCCO)cc2)O[C@@H]1c1ccccc1 | 0.351 |
| CCCCN1CC=CC23O[C@@H]4C=CCCOC(=O)C4[C@H]2C(=O)N(CCCO)[C@@H]3C1=O (stereo partly drawn) | -0.321 |
| C=CC[C@@]1(C(=O)OC)N=C(c2ccc(OCCCO)cc2)O[C@@H]1c1ccccc1CN=[N+]=[N-] | 0.0674 |
| C=CC[C@@]1(C(N)=O)N=C(c2ccc(OCCCO)cc2)O[C@@H]1c1ccccc1N=[N+]=[N-] | 0.355 |
| Cc1ccc(N2C(=O)c3ccccc3[C@@H](C(=O)NCC(C)C)[C@@H]2c2ccc(CO)cc2)nc1 | -0.0186 |
| CN1C(=O)C2C=CC(C(O)c3ccc(Br)cc3)N(Nc3ccccc3)C2C1=O (stereo not drawn) | 0.106 |
| CCCC[C@@H]1C[C@H]1[C@@H](NC(=O)c1ccccc1)c1ccccc1 | 1.43 |
| CN(C)CCCCCCNC(=O)[C@@H]1C[C@@H]2C(=O)NCC(=O)N2[C@@H]1c1cccc(OCCO)c1 | 0.169 |
| COC(=O)c1c(CC[C@@H](CO)NC(=O)Nc2ncn[nH]2)oc(C(=O)Cc2ccccc2)c1C(=O)OC | 0.0751 |
| COC(=O)[C@@]1(Cc2ccc(F)cc2)[C@H]2c3cc(C(=O)N4CCCC4)n(CCc4ccc(OC)c(Br)c4)c3C[C@H]2CN1C(=O)c1ccccc1 | 1.2 |
| [N-]=[N+]=NCc1ccccc1[C@@H]1OC(c2ccc(OCCCO)cc2)=N[C@]1(Cc1ccccc1N=[N+]=[N-])C(N)=O | 0.636 |
| C#C[C@H](O[Si](C#CCCCCCC)(C(C)C)C(C)C)c1ccccc1 | -0.468 |
| CC(=O)NCCCC[C@@H]1NC(=O)[C@@H]2C[C@H](C(=O)NCc3ccc(F)cc3)[C@H](c3ccc(O)cc3)N2C1=O | -0.0601 |
